Experimental data: PubChem BioAssay (Tox21)
Inconclusive results are not listed. Active and inactive are the calls of the source. Unless noted, calls come from the whole dose curve; as a rule, active = well fitted curve in the direction sought with a large enough effect in the repeat runs; inconclusive = weak or mixed curves; inactive = no such curve, though single readings can be large; an effect the other way counts as inactive or inconclusive.

What was measured:
[1] = target: Thyrotropin receptor (Homo sapiens) (UniProt P16473); test: qHTS assay to identify small molecule antagonists of the thyroid stimulating hormone receptor (TSHR) signaling pathway (AID 1259385; calls by dose curve; note: nearly all actives have a fitted effect of over 20% in size)
Sequence of Thyrotropin receptor (Homo sapiens) (P16473 whole entry, looked up): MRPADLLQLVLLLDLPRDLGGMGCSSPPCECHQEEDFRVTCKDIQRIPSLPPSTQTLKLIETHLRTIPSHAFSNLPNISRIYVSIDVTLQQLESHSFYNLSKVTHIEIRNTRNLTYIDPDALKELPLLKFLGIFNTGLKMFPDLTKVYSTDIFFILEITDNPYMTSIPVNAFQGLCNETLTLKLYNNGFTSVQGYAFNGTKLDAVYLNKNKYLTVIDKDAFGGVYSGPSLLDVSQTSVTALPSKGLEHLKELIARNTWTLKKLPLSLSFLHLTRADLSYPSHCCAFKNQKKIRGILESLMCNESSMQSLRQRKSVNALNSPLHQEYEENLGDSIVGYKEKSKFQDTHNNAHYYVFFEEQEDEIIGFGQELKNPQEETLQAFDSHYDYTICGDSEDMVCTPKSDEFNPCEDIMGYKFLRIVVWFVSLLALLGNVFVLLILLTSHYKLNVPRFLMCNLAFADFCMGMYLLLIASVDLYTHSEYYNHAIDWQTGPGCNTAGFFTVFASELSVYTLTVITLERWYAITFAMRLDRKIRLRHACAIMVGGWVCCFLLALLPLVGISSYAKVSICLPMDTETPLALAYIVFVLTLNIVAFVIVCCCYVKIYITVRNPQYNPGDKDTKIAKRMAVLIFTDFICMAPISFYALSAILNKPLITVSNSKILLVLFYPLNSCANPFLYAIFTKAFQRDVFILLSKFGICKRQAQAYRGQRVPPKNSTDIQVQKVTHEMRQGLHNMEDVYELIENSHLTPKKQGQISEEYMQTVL
Outline: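 Antagonist mode: compound-treated TSHR-expressing HEK293 cells were stimulated with 1.5 ng/mL TSH (final) in presence of Ro20-1724 for 30 min at RT. HTRF cAMP detection after 1 h; each compound tested at 15 concentrations, triplicate.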

[2] = qHTS assay to identify small molecule agonists of the estrogen receptor alpha (ER-alpha) signaling pathway in the presence of an antagonist - cell viability counter screen (AID 1259386);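 note: series mostly up to about 92 µM; cells exposed to compounds for 22 h at 37 °C before the viability read; nearly all actives have a fitted effect of over 30% in size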
Outline: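 VM7Luc4E2, stripped-serum pre-culture 5 d; 24hr plating; +ICI-182,780 10.0nM final; cpds 15 conc, 22hr, 37C/5% CO2; CellTiter-Fluor added at 21hr, fluorescence 1hr later.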

[3] = target: Progesterone receptor (Homo sapiens) (UniProt P06401); test: qHTS assay to identify small molecule agonists of the progesterone receptor (PR) signaling pathway (AID 1346784; calls by dose curve; note: nearly all actives have a fitted effect of over 30% in size; note: potency is the fitted concentration of half-maximal effect)
Sequence of Progesterone receptor (Homo sapiens) (P06401 whole entry, looked up): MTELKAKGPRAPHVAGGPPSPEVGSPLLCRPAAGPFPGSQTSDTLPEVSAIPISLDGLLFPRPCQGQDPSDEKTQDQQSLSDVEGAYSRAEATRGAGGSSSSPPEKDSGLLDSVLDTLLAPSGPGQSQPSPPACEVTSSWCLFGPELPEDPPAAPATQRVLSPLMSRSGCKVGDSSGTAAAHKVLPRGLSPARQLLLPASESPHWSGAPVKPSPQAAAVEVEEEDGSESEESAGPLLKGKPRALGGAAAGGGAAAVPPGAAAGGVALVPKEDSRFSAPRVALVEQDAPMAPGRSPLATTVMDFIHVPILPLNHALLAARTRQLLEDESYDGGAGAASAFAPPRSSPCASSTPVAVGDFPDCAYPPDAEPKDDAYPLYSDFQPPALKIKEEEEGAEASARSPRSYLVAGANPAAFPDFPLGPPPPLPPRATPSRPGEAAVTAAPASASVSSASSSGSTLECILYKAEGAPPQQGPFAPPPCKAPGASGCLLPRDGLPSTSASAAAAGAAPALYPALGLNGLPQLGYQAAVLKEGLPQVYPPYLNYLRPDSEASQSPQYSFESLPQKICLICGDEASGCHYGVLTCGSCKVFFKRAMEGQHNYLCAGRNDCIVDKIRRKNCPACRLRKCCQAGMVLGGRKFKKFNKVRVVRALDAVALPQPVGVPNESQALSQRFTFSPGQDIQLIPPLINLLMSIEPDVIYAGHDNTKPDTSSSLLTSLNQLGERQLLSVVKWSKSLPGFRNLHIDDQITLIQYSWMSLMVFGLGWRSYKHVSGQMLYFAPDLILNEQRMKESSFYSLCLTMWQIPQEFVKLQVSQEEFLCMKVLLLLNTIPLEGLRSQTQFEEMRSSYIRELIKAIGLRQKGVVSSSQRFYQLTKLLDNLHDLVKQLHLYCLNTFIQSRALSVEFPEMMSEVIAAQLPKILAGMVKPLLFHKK
Outline: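 Reporter assay, GripTite PR-UAS-bla HEK 293T cells: 16 hr exposure to DMSO-dissolved compounds at 37C, 5% CO2, in steroid-depleted (2% charcoal-stripped FBS) medium; beta-lactamase measured by FRET fluorescence.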

[4] = qHTS assay to identify small molecule agonists of the progesterone receptor (PR) signaling pathway - cell viability counter screen (AID 1346799; calls by dose curve; note: nearly all actives have a fitted effect of over 45% in size)
Outline: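 Multiplexed viability read: CellTiter-Glo luminescence, 30 min RT, following LiveBLAzer FRET measurement on PR-UAS-bla HEK293T cells exposed to compounds 16 hr.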

[5] = qHTS assay to identify small molecule antagonists of the TGF-beta/Smad signaling pathway - cell viability counter screen (AID 1346824); note: nearly all actives have a fitted effect of over 50% in size
Outline: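 Cytotoxicity counter-screen run in the same wells as the beta-lactamase Smad reporter read: CellTiter-Glo luminescence after 30 min at room temperature. HEK 293T SBE-bla cells had 5 hr compound exposure at 37 C with TGF-beta1 (0.25 ng/mL stock).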

[6] = qHTS assay to identify small molecule agonists of the TGF-beta/Smad signaling pathway - cell viability counter screen (AID 1346829); note: top concentration of the series differs between compounds; nearly all actives have a fitted effect of over 45% in size
Outline: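 SBE-bla HEK 293T cells plated overnight, compound exposure 5 hr at 37 C. Viability read in the same wells by CellTiter-Glo luminescence after 30 min at room temperature, following the beta-lactamase read.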

[7] = Human pregnane X receptor (PXR) small molecule agonists, qHTS cell viability counter screen (AID 1346977); note: nearly all actives have a fitted effect of over 50% in size
Outline: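 In each well, the PXR reporter HepG2 line was checked for viability: CellTiter-Fluor reagent added 23hr post-dosing, fluorescence read after 1hr incubation at 37C.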

[8] = Caspase-3/7 induction in HepG2 cells by small molecules, qHTS assay (AID 1346978); note: nearly all actives have a fitted effect of over 15% in size; note: potency is the fitted concentration of half-maximal effect
Outline: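 Caspase-3/7 induction was measured by Caspase-Glo 3/7 luminescence (30 min, room temperature) after a 17 hr compound exposure of wild-type HepG2 cells seeded at 2,000 per well and pre-incubated 5 hr.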

[9] = Caspase-3/7 induction in HepG2 cells by small molecules, qHTS cell viability counter screen (AID 1346981); note: series mostly up to about 92 µM; nearly all actives have a fitted effect of over 30% in size
Outline: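 HepG2, WT, 2,000 cells/well; 5 hr pre-incubation 37 C/5% CO2; compound pin-transferred from DMSO; 16 hr exposure; CellTiter-Fluor, 1 hr; fluorescence read.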

[10] = target: Cytochrome P450 2D6 (Homo sapiens) (UniProt P10635); test: Cytochrome P450 Family 2 Subfamily D Member 6 (CYP2D6) small molecule antagonists: luciferase reporter qHTS assay (AID 1671196); note: nearly all actives have a fitted effect of over 50% in size; note: potency is the fitted concentration of half-maximal effect
Sequence of Cytochrome P450 2D6 (Homo sapiens) (P10635 whole entry, looked up): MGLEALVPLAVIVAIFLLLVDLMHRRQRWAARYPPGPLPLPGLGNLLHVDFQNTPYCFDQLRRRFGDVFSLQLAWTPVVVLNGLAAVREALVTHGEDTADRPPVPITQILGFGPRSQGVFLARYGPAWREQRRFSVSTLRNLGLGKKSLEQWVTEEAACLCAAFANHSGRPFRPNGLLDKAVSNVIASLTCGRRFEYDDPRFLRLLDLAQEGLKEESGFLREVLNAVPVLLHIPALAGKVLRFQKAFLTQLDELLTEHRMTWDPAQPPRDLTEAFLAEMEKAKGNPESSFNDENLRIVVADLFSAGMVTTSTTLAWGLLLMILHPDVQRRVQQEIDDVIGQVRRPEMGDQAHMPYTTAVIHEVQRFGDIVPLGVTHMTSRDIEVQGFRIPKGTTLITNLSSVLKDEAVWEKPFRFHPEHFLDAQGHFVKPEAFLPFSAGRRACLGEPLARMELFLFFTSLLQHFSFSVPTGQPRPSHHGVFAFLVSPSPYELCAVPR
Outline: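 Read-out is luminescence from luciferin formed by CYP2D6 turnover of a proluciferin substrate, recorded as relative luminescence units. Reactions ran 1 h at room temperature after NADPH regeneration solution was added.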

[11] = qHTS assay to identify small molecule antagonists of the progesterone receptor (PR) signaling pathway - cell viability counter screen (AID 1346798); note: series mostly up to about 92 µM; nearly all actives have a fitted effect of over 50% in size
Outline: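 In the same plates used for the beta-lactamase readout, cell viability of compound- and R5020-treated PR-UAS-bla HEK293T cells (16 hr, 37C) was assessed by CellTiter-Glo luminescence.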

[12] = qHTS assay to identify small molecule agonists of the TGF-beta/Smad signaling pathway (AID 1346859; active = well fitted activation curve with a large enough effect in the signal ratio in the repeat runs, not every such curve was filed as active; the % refers to the signal ratio; note: series mostly up to about 77 µM)
Outline: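 Screening used HEK 293T SBE-bla cells at 4,000/well. Test agents: 5 hr, 37 C. Detection: FRET substrate, 2 hr RT, then excitation 405 nm with emissions at 460 and 530 nm.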

[13] = target: Nuclear receptor subfamily 1 group I member 2 (Homo sapiens) (UniProt O75469); test: Human pregnane X receptor (PXR) small molecule agonists, qHTS assay (AID 1346982); note: nearly all actives have a fitted effect of over 35% in size; note: potency is the fitted concentration of half-maximal effect
Sequence of Nuclear receptor subfamily 1 group I member 2 (Homo sapiens) (O75469 whole entry, looked up): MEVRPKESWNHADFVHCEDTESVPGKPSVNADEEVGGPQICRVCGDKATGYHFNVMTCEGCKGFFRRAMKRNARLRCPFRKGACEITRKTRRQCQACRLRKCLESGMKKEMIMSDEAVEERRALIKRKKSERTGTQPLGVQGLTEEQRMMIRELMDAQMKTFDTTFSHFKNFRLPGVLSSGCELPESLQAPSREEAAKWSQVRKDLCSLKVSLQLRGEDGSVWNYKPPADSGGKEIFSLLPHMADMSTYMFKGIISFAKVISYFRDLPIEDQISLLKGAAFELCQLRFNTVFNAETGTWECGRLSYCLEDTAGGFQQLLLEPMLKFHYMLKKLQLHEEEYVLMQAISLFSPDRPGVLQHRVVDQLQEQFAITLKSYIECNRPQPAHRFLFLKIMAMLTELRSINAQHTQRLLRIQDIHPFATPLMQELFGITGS
Outline: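 Luciferase signal from ONE-Glo (30 min, room temperature) measured activation of hPXR-driven CYP3A4 reporter expression in PXR-Luc HepG2 cells treated with compounds for 24 hr at 37 C.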

[14] = target: Thyrotropin-releasing hormone receptor (Homo sapiens) (UniProt P34981); test: qHTS assay to identify small molecule antagonists of the thyrotropin-releasing hormone receptor (TRHR) signaling pathway (AID 1346877; active = well fitted inhibition curve with a large enough effect in the repeat runs, not every such curve was filed as active; note: series mostly up to about 51 µM)
Sequence of Thyrotropin-releasing hormone receptor (Homo sapiens) (P34981 whole entry, looked up): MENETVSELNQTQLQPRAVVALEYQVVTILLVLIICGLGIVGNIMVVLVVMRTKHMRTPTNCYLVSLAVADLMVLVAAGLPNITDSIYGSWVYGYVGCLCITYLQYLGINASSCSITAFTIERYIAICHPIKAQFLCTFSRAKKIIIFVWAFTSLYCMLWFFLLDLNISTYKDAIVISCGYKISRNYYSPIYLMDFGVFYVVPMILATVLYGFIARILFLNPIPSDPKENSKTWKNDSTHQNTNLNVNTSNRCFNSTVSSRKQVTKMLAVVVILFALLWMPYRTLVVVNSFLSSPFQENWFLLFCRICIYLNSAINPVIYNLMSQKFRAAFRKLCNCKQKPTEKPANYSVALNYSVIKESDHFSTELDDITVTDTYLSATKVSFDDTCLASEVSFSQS
Outline: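 Intracellular calcium fluorescence, read kinetically every second over 3 min, reports TRH-evoked signalling in HEK293 cells carrying TRHR. Test compounds were added 5 min ahead of a 1 nM TRH challenge.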

[15] = target: Thyrotropin-releasing hormone receptor (Homo sapiens) (UniProt P34981); test: qHTS assay to identify small molecule agonists of the thyrotropin-releasing hormone receptor (TRHR) signaling pathway (AID 1346891; calls by dose curve; note: series mostly up to about 58 µM)
Outline: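 Readout was intracellular calcium fluorescence in TRHR-Hek293 cells. Cells were incubated 18 h, dye-loaded 2 h at 37 °C, and treated with compound in agonist mode.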

[16] = Caspase-3/7 induction in CHO-K1 cells by small molecules, qHTS assay (AID 1346980); note: nearly all actives have a fitted effect of over 15% in size
Outline: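 Luminescent Caspase-Glo 3/7 read (30min, room temperature) quantified apoptosis induction. Cells were wild-type CHO-K1, treated with compound for 17hr at 37 C and 5% CO2.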

[17] = Caspase-3/7 induction in CHO-K1 cells by small molecules, qHTS cell viability counter screen (AID 1346979); note: nearly all actives have a fitted effect of over 35% in size
Outline: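 Following a 5hr settling period, CHO-K1 cells at 1,500 per well received DMSO-dissolved compounds. Cell viability was quantified 16hr later by CellTiter-Fluor fluorescence, measured after 1hr with reagent at 37C.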

[18] = target: Nuclear receptor subfamily 1 group I member 2 (Rattus norvegicus) (UniProt Q9R1A7); test: Rat pregnane X receptor (rPXR) activation by small molecules, qHTS assay (AID 1346983); conditions: rPXR luciferase reporter cells, One-Glo luminescence, 24 h; max activation: stronger effect = higher value; note: nearly all actives have a fitted effect of over 20% in size
Sequence of Nuclear receptor subfamily 1 group I member 2 (Rattus norvegicus) (Q9R1A7 whole entry, looked up): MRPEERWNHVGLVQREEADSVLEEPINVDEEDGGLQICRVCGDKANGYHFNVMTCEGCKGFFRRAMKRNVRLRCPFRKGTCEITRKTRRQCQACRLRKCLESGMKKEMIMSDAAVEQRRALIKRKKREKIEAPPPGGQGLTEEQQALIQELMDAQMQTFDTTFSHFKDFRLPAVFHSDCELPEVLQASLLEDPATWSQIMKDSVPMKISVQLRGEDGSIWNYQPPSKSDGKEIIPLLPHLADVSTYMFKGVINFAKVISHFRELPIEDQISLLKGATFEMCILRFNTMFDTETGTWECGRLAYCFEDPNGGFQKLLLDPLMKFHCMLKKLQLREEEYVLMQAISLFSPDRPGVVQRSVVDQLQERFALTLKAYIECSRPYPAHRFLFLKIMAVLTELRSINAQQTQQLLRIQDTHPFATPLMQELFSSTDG
Outline: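 Luminescent readout (One-Glo luciferase, 30 min room temperature) followed 24 hr compound treatment at 37 C of rPXR cells plated 2,000 per well and preincubated 5hr; qHTS format with compounds delivered in DMSO.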

[19] = target: Nuclear receptor subfamily 1 group I member 2 (Homo sapiens) (UniProt O75469); test: CYP3A4 induction through human pregnane X receptor (PXR) by small molecules, qHTS assay (AID 1346984); note: nearly all actives have a fitted effect of over 40% in size
Outline: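 Luminescence readout: luciferase signal after One-Glo (30 min, room temperature), following 3 h at 37C with 3uM final Luciferin-IPA P450 substrate. Cells were DPX-2 (HepG2, PXR/CYP3A4-luc co-transfected) dosed for 24 h.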
% is set by controls: 0 for no effect and ±100 for the full control effect.

CC(=O)OCC(=O)[C@@]1(OC(C)=O)[C@@H](C)C[C@H]2[C@@H]3C[C@H](F)C4=CC(=O)C=C[C@]4(C)[C@@]3(F)[C@@H](O)C[C@@]21C
inactive: Potency [1] | Potency [2] | Potency [4] | outcome [5] | Potency [6] | Potency [7] | Potency [8] | Potency [9] | Potency [10]
active: Potency [3] 0.237 µM

CC(=O)OCCC(C)CC(C)(C)C (centres undefined)
inactive: Potency [1] | Potency [2] | Potency [3] | Potency [11] | outcome [5] | Potency [6] | Potency [12] | Potency [8] | Potency [9] | Potency [13]
active: Potency [10] 71 µM

C1CCCCC1
inactive: Potency [1] | Potency [2] | Potency [4] | outcome [5] | Potency [6] | Potency [12] | outcome [14] | outcome [15] | Potency [7] | Potency [8] | outcome [16] | Potency [9] | Potency [13] | Potency [10]

CC(=O)OCC1=C(C(=O)O)N2C(=O)[C@@H](NC(=O)CSc3ccncc3)[C@H]2SC1
active: Potency [10] 11 µM
inactive: Potency [1] | Potency [2] | Potency [3] | Potency [4] | outcome [5] | Potency [12] | outcome [14] | outcome [15] | Potency [7] | Potency [8] | Potency [17] | outcome [16] | Potency [9] | max activation [18] -5.99%

CC(C)C(O)C(C)(C)CO (centres undefined)
inactive: Potency [1] | Potency [2] | Potency [11] | outcome [5] | Potency [6] | Potency [12] | outcome [14] | outcome [15] | Potency [7] | Potency [8] | Potency [17] | outcome [16] | Potency [9] | Potency [13]
active: Potency [10] 32.7 µM

O=C1NC(=O)c2cccc3cccc1c23
active: Potency [13] 12.2 µM
inactive: Potency [1] | Potency [2] | Potency [11] | Potency [4] | outcome [5] | Potency [6] | Potency [12] | outcome [14] | outcome [15] | Potency [7] | Potency [8] | Potency [17] | Potency [9] | Potency [10]

COc1ccc(/C=C/C(=O)c2ccc(OC)cc2OC)cc1
active: Potency [8] 10.6 µM | Potency [13] 29.8 µM
inactive: Potency [1] | Potency [2] | Potency [3] | outcome [5] | Potency [6] | Potency [12] | outcome [14] | outcome [15] | Potency [7] | outcome [16] | Potency [9] | Potency [19]

CC(=O)C(=O)CC(C)C
inactive: Potency [1] | Potency [2] | Potency [3] | Potency [4] | outcome [5] | Potency [12] | outcome [14] | outcome [15] | Potency [7] | Potency [8] | Potency [17] | outcome [16] | Potency [9] | Potency [13] | Potency [10]
